# The campaign covered roughly 5,600 compounds. About 4,100 (73%) were called active. Inconclusive results (about 4%) are left out. The set was probably picked from earlier hits. A selection follows. A number with no mark means an inactive call.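 How the source made its calls: active means mean replicate inhibition above about 95% and at least 55% of replicates individually reaching it (limit read from the data); inconclusive means only one of the two criteria is met; inactive means neither criterion is met.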
# Assay: blockers of Trypanosoma cruzi growth in host cells – cell-based, NIH3T3 host, beta-gal parasite, luminescence, cherry-pick, confirmation (AID 651739)
# Conditions: T. cruzi beta-gal in NIH3T3, GalScreen luminescence, 90 h; at 8.35 µM; active compounds read high
row,Structure (SMILES),inhibition
1,CCN(C[C@H]1[C@H](c2ccccc2)[C@H](CO)N1C(=O)C1CC1)C(=O)NC1CCCC1,-20.8%
2,CC(C)NC(=O)Nc1ccc2c(c1)C(=O)N([C@H](C)CO)C[C@H](C)[C@H](CN(C)C(=O)Nc1ccc(C(F)(F)F)cc1)OCCCC[C@@H](C)O2,110% (active)
3,C[C@@H]1CN([C@@H](C)CO)C(=O)c2cc(NC(=O)Nc3ccc(C(F)(F)F)cc3)ccc2O[C@@H](C)CCCCO[C@H]1CN(C)C(=O)c1ccccc1,105% (active)
4,CN(C)C(=O)c1ccc(-c2ccc([C@H]3[C@@H](CO)N4CCCCN(CC5CC5)C[C@H]34)cc2)cc1,90%
5,CCCNC(=O)N1[C@@H]2c3cccc(=O)n3C[C@H]1[C@H](CO)[C@H]2C(=O)NCC(F)(F)F,21.5%
6,C[C@@H]1CN([C@H](C)CO)S(=O)(=O)c2ccc(C#CCC3CCCC3)cc2O[C@H]1CN(C)C(=O)CC1CC1,97.4% (active)
7,CC(=O)NC[C@@H]1[C@@H](c2ccc(-c3ccccc3F)cc2)[C@@H](CO)N1C(=O)C1CC1,15.9%
8,C[C@H](CO)N1C[C@H](C)[C@H](CN(C)S(=O)(=O)c2ccc(F)cc2)OCCCC[C@H](C)Oc2ccc(NS(=O)(=O)c3ccc(Cl)cc3)cc2C1=O,92.1%
9,C[C@H](CO)N1C[C@H](C)[C@@H](CN(C)C(=O)C2CCCCC2)Oc2cc(-c3ccccc3)ccc2S1(=O)=O,107% (active)
10,C[C@H](O)C#Cc1ccc([C@H]2[C@H]3CN(S(=O)(=O)Cc4ccccc4)CCCCN3[C@H]2CO)cc1,72.1%
11,O=S(=O)(c1ccc(F)cc1)N1CCCCN2[C@H](C1)[C@H](c1ccc(C3=CCCCC3)cc1)[C@@H]2CO,106% (active)
12,COc1ccc(S(=O)(=O)N2CCCCN3[C@H](C2)[C@H](c2ccc(C#CCC(C)C)cc2)[C@@H]3CO)cc1,98.1% (active)
13,C[C@H](CO)N1C[C@H](C)[C@@H](CN(C)S(=O)(=O)c2ccccc2)Oc2ncc(C#Cc3ccccc3F)cc2C1=O,111% (active)
14,C[C@H]1CN([C@@H](C)CO)C(=O)c2cc(NC(=O)Nc3ccc4c(c3)OCO4)ccc2O[C@@H]1CN(C)Cc1ccc(Oc2ccccc2)cc1,103% (active)
15,CC(=O)N(C)C[C@@H]1[C@@H](c2ccc(-c3ccccc3F)cc2)[C@@H](CO)N1C(C)=O,19.8%
16,N#C[C@@H]1[C@@H](c2ccc(C#Cc3cccc(F)c3)cc2)[C@@H](CO)N1C(=O)C1CCC1,104% (active)
17,COc1ccc(S(=O)(=O)N(C)C[C@H]2Oc3c(NC(=O)Nc4cccc5ccccc45)cccc3C(=O)N([C@@H](C)CO)C[C@H]2C)cc1,98.8% (active)
18,C[C@@H]1CCCCO[C@H](CN(C)C(=O)NC2CCCCC2)[C@H](C)CN([C@H](C)CO)C(=O)c2cc(NS(=O)(=O)c3ccc(Cl)cc3)ccc2O1,106% (active)
19,O=C(c1ccccn1)N1CC[C@@H]2[C@H]1c1cc(-c3ccccc3)ccc1N[C@@H]2CO,107% (active)
20,O=C(Nc1ccc2c(c1)[C@@H]1C[C@H](CC(=O)N3CCOCC3)O[C@@H](CO)[C@@H]1O2)c1ccc2c(c1)OCO2,13.5%
21,O=C(Nc1ccc(-c2ccccc2)cc1)[C@H]1[C@H](CO)[C@H]2Cn3c(cccc3=O)[C@H]2N1CC1CC1,101% (active)

row,Structure (SMILES),inhibition
1,O=C(c1cccc(F)c1)N1CC[C@@H]2[C@@H](CO)Nc3ccc(C#Cc4cccc(F)c4)cc3[C@@H]21,106% (active)
2,O=S(=O)(Cc1ccccc1)N1CCCCN2[C@@H](CO)[C@H](c3ccc(-c4ccccc4)cc3)[C@@H]2C1,97.9% (active)
3,C[C@@H]1CN([C@H](C)CO)C(=O)c2cccc(NC(=O)c3cnccn3)c2O[C@@H]1CN(C)Cc1ccc(C(=O)Nc2ccccc2N)cc1,92.4%
4,CS(=O)(=O)N1[C@@H](C#N)[C@H](c2ccc(C#CC3CCCCC3)cc2)[C@@H]1CO,103% (active)
5,C[C@H](CO)N1C[C@H](C)[C@@H](CN(C)S(=O)(=O)c2cccc(F)c2)OCc2ccccc2-c2c(n(C)c3ccccc23)C1=O,99.6% (active)
6,Cc1ccc(-c2cnc3c(c2)C(=O)N([C@@H](C)CO)C[C@@H](C)[C@H](CN(C)Cc2ccccc2F)O3)cc1,102% (active)
7,CC(C)(C)[S@@](=O)N1Cc2cc(C(=O)NCc3ccc4c(c3)OCO4)nc(-c3cccc(-c4ccccc4)c3)c2[C@H]1CCO,105% (active)
8,COc1ccc(C#Cc2cnc3c(c2)C(=O)N([C@@H](C)CO)C[C@H](C)[C@@H](CN(C)C(C)=O)O3)cc1,19.7%
9,C[C@@H]1CN([C@H](C)CO)C(=O)c2cc(NS(=O)(=O)c3cccs3)ccc2O[C@@H](C)CCCCO[C@H]1CN(C)Cc1ccc(C(F)(F)F)cc1,101% (active)
10,C[C@@H]1CN([C@H](C)CO)C(=O)c2cccc(NC(=O)c3ccc(-c4nccs4)cc3)c2O[C@@H]1CN(C)C(=O)Nc1ccc(C(F)(F)F)cc1,104% (active)
11,COCCNC[C@@H]1[C@H](c2ccccc2)[C@H](CO)N1c1nc(C)c(C)s1,95.7% (active)
12,C[C@@H]1CN([C@H](C)CO)S(=O)(=O)c2ccc(C#CC3CCCC3)cc2O[C@@H]1CN(C)Cc1cccnc1,98.8% (active)
13,O=C(NCc1ccccn1)[C@@H]1[C@@H](CO)[C@@H]2Cn3c(ccc(/C=C/c4ccccc4)c3=O)[C@H]1N2CC1CC1,66.3%
14,C[C@@H]1CCCCO[C@@H](CN(C)Cc2ccc(C(F)(F)F)cc2)[C@@H](C)CN([C@H](C)CO)C(=O)c2cc(NC(=O)Nc3ccccc3)ccc2O1,105% (active)
15,C[C@@H]1CCCCO[C@H](CN(C)S(=O)(=O)c2ccc(Cl)cc2)[C@H](C)CN([C@@H](C)CO)C(=O)c2cc(NS(=O)(=O)c3cccs3)ccc2O1,105% (active)
16,O=C(Nc1ccccc1F)N1CCCCN2[C@H](CO)[C@@H](c3ccc(-c4cccnc4)cc3)[C@H]2C1,61.1%
17,OC[C@@H]1[C@H](c2ccc(C#Cc3ccccc3)cc2)[C@@H]2CN(Cc3cncnc3)CCCCN12,104% (active)
18,C[C@H](CO)N1C[C@H](C)[C@H](CN(C)Cc2ccc(-c3ccccc3)cc2)Oc2ccc(NC(=O)Nc3ccc(F)cc3)cc2CC1=O,110% (active)
19,COc1ccccc1C#Cc1ccc([C@@H]2[C@H](CO)N3CCCCN(C(=O)C4CCCC4)C[C@@H]23)cc1,99.8% (active)
20,O=C(c1cnccn1)N1CC[C@@H]2[C@H](CO)Nc3ccc(-c4cccc(F)c4)cc3[C@@H]21,109% (active)
21,N#C[C@H]1[C@@H](c2ccc(C3=CCCCC3)cc2)[C@@H](CO)N1C(=O)NC1CCCCC1,105% (active)

row,Structure (SMILES),inhibition
1,CC(C)CC#Cc1cnc2c(c1)C(=O)N([C@@H](C)CO)C[C@@H](C)[C@H](CN(C)C(=O)Cc1ccncc1)O2,76.3%
2,C[C@H](CO)N1C[C@H](C)[C@@H](CN(C)S(=O)(=O)c2ccc(F)cc2)Oc2cc(C3=CCCC3)ccc2S1(=O)=O,94.1%
3,CC(C)C#Cc1ccc2c(c1)O[C@H](CN(C)Cc1ccccc1)[C@H](C)CN([C@@H](C)CO)S2(=O)=O,105% (active)
4,CC(C)CC#Cc1ccc2c(c1)O[C@H](CN(C)Cc1ccncc1)[C@H](C)CN([C@H](C)CO)S2(=O)=O,97.8% (active)
5,COCC(=O)N1[C@H](CO)[C@@H](c2ccc(C#Cc3ccccc3F)cc2)[C@@H]1C#N,107% (active)
6,COc1cccc(S(=O)(=O)N2CCCCN3[C@H](CO)[C@H](c4ccc(-c5ccncc5)cc4)[C@H]3C2)c1,110% (active)
7,Cc1ccc(S(=O)(=O)N(C)C[C@@H]2Oc3c(NC(=O)c4nc5ccccc5s4)cccc3C(=O)N([C@H](C)CO)C[C@@H]2C)cc1,95.2% (active)
8,Cc1ccccc1S(=O)(=O)N1CC[C@H]2[C@H](CO)Nc3ccc(-c4cccc(F)c4)cc3[C@H]21,105% (active)
9,C[C@@H]1CN([C@H](C)CO)C(=O)c2cc(-c3cncnc3)cnc2O[C@H]1CN(C)C(=O)Nc1ccc2c(c1)OCO2,-15.5%
10,COc1ccc(S(=O)(=O)N(C)C[C@H]2OCCCC[C@H](C)Oc3ccc(NS(=O)(=O)c4ccc(F)cc4)cc3C(=O)N([C@@H](C)CO)C[C@@H]2C)cc1,106% (active)
11,COc1cccc(S(=O)(=O)N2CCCCN3[C@H](CO)[C@H](c4ccc(C#CC5CC5)cc4)[C@H]3C2)c1,105% (active)
12,C[C@@H]1CN([C@H](C)CO)C(=O)Cc2cc(NC(=O)c3ccncc3)ccc2O[C@H]1CN(C)Cc1ccc(-c2ccccc2)cc1,109% (active)
13,C[C@@H]1CN([C@H](C)CO)S(=O)(=O)c2ccc(C#CC3CCCC3)cc2O[C@@H]1CN(C)C(=O)Cc1ccncc1,92.6%
14,C[C@@H]1CCCCO[C@H](CN(C)Cc2ccc(Cl)c(Cl)c2)[C@H](C)CN([C@@H](C)CO)C(=O)c2cc(NC(=O)C3CCCCC3)ccc2O1,97.4% (active)
15,C[C@@H]1CN([C@H](C)CO)C(=O)c2cc(NS(C)(=O)=O)ccc2O[C@@H](C)CCCCO[C@H]1CN(C)S(=O)(=O)c1cn(C)cn1,-9.98%
16,C[C@@H]1CCCCO[C@@H](CN(C)Cc2ccccc2)[C@H](C)CN([C@H](C)CO)C(=O)c2cc(NC(=O)Nc3cccc4ccccc34)ccc2O1,96.4% (active)
17,COc1ccc(CN(C)C[C@H]2Oc3ccc(NS(=O)(=O)c4ccc(Cl)cc4)cc3CC(=O)N([C@@H](C)CO)C[C@H]2C)cc1,100% (active)
18,CC(C)CC#Cc1ccc2c(c1)O[C@H](CN(C)S(=O)(=O)c1cccc(F)c1)[C@@H](C)CN([C@@H](C)CO)S2(=O)=O,88.4%
19,C[C@@H]1CN([C@H](C)CO)C(=O)c2cc(C#CC3CCCCC3)cnc2O[C@@H]1CN(C)C(=O)NC1CCCC1,103% (active)

# Reference: PubChem BioAssay AID651739 (Broad Institute, 2012)
